Source: the supplement of paper PMC11732987, “Enantioselective OTUD7B fragment discovery through chemoproteomics screening and high-throughput optimisation” (Communications Chemistry, 2025)

Tests used:
Test in all cases: log2 ratio of Biotin-Ahx-Ub-VS probe labelling (fragment/DMSO); higher = less target engagement (more negative = stronger competition), active = hit call of the paper (q ≤ 0.05, log2 ratio ≤ -1)
Conditions in all cases: compound concentration: 200 uM; treatment time: 3 h
USP34 = USP34 (UniProt Q70CQ2)
How it was run: (§1)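 The table lists average log2 ratios of fragment over vehicle, from an unpaired t-test on global-median-normalised Spectronaut label-free quantities. Proteins with ≥2 unique peptides were used. Samples were HEK293T lysate (495 µg) treated in triplicate with fragment at 200 µM or vehicle for 3 h, then with Biotin-Ahx-Ub-VS (0.5 µM final) for 1 h, with labelled DUBs NeutrAvidin-enriched and run by diaPASEF LC-MS/MS.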

USP36 = target: T1, USP36 (UniProt Q9P275)
T1 sequence (whole entry): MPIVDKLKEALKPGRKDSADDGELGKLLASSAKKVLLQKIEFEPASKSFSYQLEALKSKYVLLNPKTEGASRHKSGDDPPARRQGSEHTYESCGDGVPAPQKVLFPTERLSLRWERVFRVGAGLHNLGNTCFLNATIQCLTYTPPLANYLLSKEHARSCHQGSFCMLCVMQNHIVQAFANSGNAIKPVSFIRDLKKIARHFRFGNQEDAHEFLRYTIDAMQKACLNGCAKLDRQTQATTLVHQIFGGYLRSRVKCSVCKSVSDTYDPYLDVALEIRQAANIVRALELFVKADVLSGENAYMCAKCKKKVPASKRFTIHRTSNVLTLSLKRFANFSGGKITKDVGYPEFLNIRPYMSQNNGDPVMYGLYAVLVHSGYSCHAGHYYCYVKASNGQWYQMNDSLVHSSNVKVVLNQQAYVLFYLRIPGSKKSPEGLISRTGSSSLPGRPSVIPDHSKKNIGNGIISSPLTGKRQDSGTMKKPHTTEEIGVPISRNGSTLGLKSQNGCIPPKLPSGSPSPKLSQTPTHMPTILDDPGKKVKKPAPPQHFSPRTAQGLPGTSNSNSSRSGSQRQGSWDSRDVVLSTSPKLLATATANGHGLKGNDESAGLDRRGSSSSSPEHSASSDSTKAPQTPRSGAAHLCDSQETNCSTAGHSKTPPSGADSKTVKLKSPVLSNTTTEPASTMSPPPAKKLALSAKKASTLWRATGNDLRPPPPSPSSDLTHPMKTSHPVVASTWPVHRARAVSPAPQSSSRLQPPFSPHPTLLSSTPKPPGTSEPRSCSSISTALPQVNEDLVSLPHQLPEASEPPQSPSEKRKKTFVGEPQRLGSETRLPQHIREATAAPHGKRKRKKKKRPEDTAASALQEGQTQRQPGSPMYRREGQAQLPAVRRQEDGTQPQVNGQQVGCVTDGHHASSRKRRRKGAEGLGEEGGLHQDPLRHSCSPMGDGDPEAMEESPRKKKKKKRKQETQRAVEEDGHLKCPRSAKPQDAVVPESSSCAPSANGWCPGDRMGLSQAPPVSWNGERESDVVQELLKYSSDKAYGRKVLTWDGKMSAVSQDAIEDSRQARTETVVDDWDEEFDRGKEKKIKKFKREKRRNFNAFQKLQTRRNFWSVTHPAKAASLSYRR
How it was run: as §1

USP38 = target: T2, USP38 (UniProt Q8NB14)
T2 sequence (whole entry): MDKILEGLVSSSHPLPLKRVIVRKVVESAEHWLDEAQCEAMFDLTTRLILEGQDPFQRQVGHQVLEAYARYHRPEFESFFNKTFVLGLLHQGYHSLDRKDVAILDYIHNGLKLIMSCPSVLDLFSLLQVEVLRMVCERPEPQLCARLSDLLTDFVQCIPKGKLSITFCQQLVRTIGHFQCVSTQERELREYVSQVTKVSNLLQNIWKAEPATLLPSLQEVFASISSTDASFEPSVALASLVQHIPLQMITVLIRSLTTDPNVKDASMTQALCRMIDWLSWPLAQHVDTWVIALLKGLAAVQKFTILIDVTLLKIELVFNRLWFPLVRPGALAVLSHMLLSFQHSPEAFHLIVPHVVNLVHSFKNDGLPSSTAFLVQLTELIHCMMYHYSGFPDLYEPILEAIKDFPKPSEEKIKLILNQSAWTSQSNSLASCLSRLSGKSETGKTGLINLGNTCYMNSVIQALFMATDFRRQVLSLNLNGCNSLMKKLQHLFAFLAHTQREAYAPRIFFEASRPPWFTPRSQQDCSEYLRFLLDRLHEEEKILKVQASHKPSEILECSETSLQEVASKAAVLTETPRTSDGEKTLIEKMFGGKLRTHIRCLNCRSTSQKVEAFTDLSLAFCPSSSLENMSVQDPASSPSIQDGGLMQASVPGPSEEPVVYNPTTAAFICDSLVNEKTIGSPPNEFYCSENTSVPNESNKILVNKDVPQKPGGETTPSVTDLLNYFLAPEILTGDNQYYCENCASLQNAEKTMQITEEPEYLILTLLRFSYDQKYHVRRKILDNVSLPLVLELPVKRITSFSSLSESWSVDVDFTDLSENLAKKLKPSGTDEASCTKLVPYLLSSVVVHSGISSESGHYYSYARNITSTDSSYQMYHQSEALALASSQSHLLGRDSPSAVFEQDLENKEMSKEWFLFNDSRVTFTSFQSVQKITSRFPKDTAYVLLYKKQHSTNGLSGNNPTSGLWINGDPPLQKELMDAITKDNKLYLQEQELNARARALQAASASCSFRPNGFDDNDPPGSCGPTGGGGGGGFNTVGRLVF
How it was run: as §1

USP39 = target: T3, USP39 (UniProt Q53GS9)
T3 sequence (whole entry): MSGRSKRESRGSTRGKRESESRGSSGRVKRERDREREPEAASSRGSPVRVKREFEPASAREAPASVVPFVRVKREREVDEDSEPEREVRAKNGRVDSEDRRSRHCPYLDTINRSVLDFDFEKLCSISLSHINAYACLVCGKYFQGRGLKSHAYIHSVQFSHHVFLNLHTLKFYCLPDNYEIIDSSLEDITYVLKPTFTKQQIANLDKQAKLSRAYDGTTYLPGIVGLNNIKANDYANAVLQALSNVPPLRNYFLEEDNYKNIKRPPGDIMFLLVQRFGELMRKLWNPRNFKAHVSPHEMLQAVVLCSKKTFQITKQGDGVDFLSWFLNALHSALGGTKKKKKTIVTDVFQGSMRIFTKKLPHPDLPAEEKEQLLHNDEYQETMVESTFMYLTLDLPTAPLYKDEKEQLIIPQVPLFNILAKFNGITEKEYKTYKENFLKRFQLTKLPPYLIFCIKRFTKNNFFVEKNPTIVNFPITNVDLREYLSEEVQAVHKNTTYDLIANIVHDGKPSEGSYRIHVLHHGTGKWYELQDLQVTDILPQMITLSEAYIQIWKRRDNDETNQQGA
How it was run: as §1

USP4 = target: T4, USP4 (UniProt Q13107)
T4 sequence (whole entry): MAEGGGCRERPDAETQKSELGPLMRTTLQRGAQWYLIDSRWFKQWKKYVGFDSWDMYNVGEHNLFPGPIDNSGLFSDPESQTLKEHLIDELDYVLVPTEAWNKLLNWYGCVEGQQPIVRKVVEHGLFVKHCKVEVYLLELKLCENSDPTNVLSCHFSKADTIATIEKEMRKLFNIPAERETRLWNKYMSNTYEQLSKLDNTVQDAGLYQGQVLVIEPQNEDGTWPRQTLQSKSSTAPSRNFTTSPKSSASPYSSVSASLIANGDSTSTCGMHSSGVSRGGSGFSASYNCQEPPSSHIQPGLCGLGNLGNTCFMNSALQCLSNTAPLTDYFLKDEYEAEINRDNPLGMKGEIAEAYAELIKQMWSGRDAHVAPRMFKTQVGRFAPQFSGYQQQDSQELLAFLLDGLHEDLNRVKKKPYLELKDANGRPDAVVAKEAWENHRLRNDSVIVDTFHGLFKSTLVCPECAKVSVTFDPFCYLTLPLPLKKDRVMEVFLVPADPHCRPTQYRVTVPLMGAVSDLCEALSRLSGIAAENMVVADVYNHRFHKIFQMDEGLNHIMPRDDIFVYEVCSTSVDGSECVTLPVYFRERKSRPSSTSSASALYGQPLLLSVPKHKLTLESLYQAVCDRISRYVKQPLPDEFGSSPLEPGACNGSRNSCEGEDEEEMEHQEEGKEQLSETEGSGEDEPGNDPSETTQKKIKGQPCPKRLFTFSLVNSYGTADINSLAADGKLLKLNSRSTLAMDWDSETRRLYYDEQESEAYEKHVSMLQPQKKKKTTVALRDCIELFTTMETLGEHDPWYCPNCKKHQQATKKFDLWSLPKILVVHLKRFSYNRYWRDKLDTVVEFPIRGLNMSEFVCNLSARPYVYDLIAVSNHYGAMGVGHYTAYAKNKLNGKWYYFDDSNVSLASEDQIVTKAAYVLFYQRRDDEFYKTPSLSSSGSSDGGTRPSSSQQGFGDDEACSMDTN
How it was run: as §1

Measured: log2 ratio of Biotin-Ahx-Ub-VS probe labelling

USP34, sequence (Q70CQ2 whole entry, the tested form may be a part): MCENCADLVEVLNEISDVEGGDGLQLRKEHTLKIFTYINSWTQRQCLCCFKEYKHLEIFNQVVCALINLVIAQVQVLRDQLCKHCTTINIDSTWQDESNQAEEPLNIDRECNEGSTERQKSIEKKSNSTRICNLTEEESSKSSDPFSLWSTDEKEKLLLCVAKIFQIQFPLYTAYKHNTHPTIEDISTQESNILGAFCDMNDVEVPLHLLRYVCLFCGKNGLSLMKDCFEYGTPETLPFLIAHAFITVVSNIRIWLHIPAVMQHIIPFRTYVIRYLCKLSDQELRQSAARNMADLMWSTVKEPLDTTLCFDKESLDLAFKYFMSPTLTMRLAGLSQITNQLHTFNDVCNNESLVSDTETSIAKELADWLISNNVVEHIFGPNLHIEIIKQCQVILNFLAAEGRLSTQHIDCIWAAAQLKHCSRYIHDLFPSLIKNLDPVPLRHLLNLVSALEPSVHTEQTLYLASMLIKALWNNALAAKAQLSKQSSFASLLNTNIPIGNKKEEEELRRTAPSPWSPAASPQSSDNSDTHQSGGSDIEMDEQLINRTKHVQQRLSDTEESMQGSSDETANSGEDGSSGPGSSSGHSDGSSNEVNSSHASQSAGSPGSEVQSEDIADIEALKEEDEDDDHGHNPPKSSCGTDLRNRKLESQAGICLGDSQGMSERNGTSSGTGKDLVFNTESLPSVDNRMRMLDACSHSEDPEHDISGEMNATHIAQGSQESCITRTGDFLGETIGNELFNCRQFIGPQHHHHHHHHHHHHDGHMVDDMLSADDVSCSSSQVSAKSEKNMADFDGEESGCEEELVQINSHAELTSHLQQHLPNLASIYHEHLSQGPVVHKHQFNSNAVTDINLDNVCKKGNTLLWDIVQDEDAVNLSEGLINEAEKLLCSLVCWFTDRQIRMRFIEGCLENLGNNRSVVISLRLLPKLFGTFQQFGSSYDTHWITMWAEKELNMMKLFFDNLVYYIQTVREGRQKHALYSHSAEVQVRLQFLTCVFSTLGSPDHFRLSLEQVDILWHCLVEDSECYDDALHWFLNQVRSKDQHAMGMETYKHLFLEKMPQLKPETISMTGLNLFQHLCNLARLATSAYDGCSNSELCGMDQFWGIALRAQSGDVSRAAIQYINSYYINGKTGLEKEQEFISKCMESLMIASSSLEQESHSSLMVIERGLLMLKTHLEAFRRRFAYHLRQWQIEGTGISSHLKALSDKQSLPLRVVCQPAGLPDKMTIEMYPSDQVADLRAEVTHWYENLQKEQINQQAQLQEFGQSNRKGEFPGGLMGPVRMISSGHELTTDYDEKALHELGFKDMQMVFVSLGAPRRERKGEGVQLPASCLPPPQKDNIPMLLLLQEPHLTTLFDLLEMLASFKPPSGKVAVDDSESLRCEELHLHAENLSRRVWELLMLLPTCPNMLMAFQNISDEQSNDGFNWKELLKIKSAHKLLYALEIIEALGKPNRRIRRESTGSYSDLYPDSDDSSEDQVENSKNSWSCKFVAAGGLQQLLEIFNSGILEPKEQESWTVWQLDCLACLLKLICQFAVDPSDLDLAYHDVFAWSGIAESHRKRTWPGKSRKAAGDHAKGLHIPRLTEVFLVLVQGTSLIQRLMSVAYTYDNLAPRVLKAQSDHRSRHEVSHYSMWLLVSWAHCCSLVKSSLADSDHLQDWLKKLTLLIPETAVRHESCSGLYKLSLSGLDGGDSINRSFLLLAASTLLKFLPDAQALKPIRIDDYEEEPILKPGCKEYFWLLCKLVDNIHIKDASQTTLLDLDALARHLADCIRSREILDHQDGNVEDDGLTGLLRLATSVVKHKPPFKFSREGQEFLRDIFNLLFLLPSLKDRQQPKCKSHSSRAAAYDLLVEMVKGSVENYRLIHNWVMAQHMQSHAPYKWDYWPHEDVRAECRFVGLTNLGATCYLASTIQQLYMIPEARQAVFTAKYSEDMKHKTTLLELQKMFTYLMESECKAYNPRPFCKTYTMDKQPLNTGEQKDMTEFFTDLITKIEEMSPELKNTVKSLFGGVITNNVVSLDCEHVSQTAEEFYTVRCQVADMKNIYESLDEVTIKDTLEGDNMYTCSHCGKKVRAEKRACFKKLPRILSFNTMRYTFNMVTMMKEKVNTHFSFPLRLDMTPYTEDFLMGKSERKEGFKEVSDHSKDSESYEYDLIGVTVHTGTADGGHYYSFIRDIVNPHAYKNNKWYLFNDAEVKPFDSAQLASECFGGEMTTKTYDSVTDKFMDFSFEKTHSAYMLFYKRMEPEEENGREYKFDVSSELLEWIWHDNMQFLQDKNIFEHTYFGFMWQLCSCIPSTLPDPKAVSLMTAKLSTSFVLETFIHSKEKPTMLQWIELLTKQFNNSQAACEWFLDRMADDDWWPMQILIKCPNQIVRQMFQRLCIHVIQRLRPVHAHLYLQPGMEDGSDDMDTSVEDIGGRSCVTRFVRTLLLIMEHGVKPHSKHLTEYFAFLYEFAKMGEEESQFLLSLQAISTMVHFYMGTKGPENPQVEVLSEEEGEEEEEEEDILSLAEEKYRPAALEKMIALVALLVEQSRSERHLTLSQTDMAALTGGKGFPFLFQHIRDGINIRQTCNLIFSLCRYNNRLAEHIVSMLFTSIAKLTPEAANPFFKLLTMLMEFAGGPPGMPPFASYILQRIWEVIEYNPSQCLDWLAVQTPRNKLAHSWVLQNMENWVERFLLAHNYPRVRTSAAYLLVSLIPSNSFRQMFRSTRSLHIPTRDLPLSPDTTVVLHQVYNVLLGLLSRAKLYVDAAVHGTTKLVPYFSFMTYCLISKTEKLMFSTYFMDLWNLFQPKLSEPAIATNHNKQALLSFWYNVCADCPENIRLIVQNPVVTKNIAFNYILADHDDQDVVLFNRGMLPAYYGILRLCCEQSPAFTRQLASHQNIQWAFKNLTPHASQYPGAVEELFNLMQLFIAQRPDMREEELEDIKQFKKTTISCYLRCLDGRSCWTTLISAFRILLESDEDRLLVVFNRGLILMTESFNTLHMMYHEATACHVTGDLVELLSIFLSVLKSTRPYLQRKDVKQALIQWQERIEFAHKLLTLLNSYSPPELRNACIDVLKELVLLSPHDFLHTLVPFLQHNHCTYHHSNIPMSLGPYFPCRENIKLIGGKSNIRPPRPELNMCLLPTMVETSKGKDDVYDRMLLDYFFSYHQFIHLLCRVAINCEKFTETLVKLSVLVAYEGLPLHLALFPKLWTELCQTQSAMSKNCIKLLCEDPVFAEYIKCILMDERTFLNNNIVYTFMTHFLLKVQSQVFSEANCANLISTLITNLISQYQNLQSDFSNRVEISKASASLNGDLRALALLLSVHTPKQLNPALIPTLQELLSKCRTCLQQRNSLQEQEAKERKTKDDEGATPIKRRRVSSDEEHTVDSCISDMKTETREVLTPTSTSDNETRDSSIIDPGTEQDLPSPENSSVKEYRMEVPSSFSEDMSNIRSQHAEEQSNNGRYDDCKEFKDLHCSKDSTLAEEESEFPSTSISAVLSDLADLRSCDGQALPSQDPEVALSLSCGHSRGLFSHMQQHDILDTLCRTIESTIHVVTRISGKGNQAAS

Cl.O=C(CCl)NCc1cc2c(nc1O)CCCC2
inactive: USP34 -0.103 | USP36 -0.408 | USP38 -0.0702 | USP39 -0.212 | USP4 -0.0856
